Among the data in PubChem BioAssay are growth inhibition, inhibition and outcome values, retold here.

Broadly, the inhibition is the relative decrease from the control value, in per cent.

Values without a mark were called inactive. For some of these results: Measured potencies and affinities stand elsewhere. Calls of active or inactive are those of the source. Unless noted, how the calls were made is not given here.

Assay [1] in a line: antimalarial activity against Dd2 strain (AID 2302;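 active means growth inhibition above 50% at the single 2 µM test dose, taken to imply half-maximal potency below 2 µM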;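 further: 0% = DMSO untreated growth and 100% = chloroquine plus artemisinin killed control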). As to conditions: P. falciparum Dd2 in RBCs, LDH growth readout, 72 h; at 2 µM; stronger effect = higher value.
Assay [2] in a line: HepG2 cytotoxicity, primary screen, cytotoxicity control for P. falciparum antimalarial project, cell-based, ATP luminescence (AID 2303;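 active means inhibition above 50%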;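 further: 0% = DMSO wells and 100% = digitonin-killed cells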). The note with it: HepG2 viability, 24-48 h, at 10 µM, stronger effect = higher value.
Assay [3] has as its target L-lactate dehydrogenase (Plasmodium falciparum (isolate CDC / Honduras)) (UniProt Q27743). The assay is described as follows: PfLDH activity inhibition – cell lysate, 3D7 strain, counter-screen for P. falciparum growth inhibition project (AID 2304).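 Further: 0% = vehicle and 100% = reference inhibitor.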 The note with it: P. falciparum 3D7 crude extract, LDH APAD/NBT absorbance; at 2 µM; stronger effect = higher value.
Assay [4] is described as follows: inhibition of 3D7 malaria parasite growth – strain 3D7 (AID 2306).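 Further: 0% = DMSO wells and 100% = chloroquine plus artemisinin control wells.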 The note with it: P. falciparum 3D7 erythrocytic growth, LDH absorbance, 72 h; at 2 µM; stronger effect = higher value.
Assay [5] deals with Calcium-dependent protein kinase 1 (Plasmodium falciparum (isolate 3D7)) (UniProt P62344). The assay is described as follows: PfCDPK1 kinase inhibitors, biochemical, TCAMS library (AID 1159585; cut-off not given, nearly all actives have IC50 up to about 0.98 µM;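 further: inhibitors leave more ATP so luminescence rises with inhibition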). As to conditions: recombinant PfCDPK1, Kinase-Glo ATP depletion luminescence. Background: In Kinase-Glo more light means more ATP remaining.
Assay [6] addresses Plasmodium falciparum protein kinase 6 (PK6, PF3D7_1337100) (UniProt Q8IDW1). The assay is described as follows: PfPK6 kinase inhibitors, biochemical, TCAMS library (AID 1159586). The note with it: recombinant PfPK6, Kinase-Glo ATP depletion luminescence.
The target in assay [7] is Protein kinase 7 (PK7), Plasmodium falciparum 3D7 (PF3D7_0213400) (UniProt Q7YTF7). Description: inhibition of Plasmodium PK7 catalytic activity – biochemical, TCAMS antimalarial set, Kinase-Glo luminescence (AID 1159587). The note with it: recombinant PfPK7, Kinase-Glo ATP depletion luminescence.
Assay [8] has as its target Calcium-dependent protein kinase 4 (Plasmodium falciparum (isolate 3D7)) (UniProt Q8IBS5). The assay is described as follows: PfCDPK4 kinase inhibitors, biochemical, TCAMS library (AID 1159588; cut-off not given, nearly all actives have IC50 up to about 0.91 µM). The note with it: recombinant PfCDPK4, Kinase-Glo ATP depletion luminescence.

Chain of Calcium-dependent protein kinase 4 (Plasmodium falciparum (isolate 3D7)) (Q8IBS5 whole entry, looked up): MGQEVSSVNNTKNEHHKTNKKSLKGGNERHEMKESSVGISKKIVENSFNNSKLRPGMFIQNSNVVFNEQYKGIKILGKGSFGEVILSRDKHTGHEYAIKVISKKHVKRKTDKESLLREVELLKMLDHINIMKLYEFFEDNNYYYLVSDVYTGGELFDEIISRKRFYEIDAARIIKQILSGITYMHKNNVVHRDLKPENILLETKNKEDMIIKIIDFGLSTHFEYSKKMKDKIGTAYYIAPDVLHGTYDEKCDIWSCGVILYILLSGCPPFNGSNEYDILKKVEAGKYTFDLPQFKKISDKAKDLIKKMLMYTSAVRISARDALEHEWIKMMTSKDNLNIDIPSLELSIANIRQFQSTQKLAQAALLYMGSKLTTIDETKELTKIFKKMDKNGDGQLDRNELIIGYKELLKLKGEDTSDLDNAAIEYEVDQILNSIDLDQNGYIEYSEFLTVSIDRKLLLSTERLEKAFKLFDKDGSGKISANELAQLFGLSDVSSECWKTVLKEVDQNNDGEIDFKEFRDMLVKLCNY
Chain of Plasmodium falciparum protein kinase 6 (PK6, PF3D7_1337100) (Q8IDW1 1-305): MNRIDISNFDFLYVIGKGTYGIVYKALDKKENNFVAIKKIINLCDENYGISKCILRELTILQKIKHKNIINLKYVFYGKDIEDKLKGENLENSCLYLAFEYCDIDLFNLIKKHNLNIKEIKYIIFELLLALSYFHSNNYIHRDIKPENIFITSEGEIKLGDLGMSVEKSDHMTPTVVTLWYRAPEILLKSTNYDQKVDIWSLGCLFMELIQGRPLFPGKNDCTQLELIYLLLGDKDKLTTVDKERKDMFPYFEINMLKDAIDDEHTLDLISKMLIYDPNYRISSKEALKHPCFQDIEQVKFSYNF
Chain of Calcium-dependent protein kinase 1 (Plasmodium falciparum (isolate 3D7)) (P62344 whole entry, looked up): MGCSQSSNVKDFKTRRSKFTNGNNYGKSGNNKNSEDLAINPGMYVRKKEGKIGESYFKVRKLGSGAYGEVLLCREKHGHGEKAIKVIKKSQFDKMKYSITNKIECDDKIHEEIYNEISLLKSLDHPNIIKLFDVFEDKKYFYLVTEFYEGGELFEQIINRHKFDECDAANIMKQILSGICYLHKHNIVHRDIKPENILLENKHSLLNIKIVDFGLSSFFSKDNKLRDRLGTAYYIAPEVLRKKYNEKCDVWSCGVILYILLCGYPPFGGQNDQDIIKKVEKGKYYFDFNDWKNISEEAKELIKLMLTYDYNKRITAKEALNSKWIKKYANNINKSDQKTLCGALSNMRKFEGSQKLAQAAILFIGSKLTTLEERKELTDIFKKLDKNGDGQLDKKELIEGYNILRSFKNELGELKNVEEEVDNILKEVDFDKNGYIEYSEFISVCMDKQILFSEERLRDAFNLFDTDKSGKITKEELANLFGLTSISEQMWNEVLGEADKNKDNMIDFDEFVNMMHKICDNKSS
Chain of Protein kinase 7 (PK7), Plasmodium falciparum 3D7 (PF3D7_0213400) (Q7YTF7 1-343): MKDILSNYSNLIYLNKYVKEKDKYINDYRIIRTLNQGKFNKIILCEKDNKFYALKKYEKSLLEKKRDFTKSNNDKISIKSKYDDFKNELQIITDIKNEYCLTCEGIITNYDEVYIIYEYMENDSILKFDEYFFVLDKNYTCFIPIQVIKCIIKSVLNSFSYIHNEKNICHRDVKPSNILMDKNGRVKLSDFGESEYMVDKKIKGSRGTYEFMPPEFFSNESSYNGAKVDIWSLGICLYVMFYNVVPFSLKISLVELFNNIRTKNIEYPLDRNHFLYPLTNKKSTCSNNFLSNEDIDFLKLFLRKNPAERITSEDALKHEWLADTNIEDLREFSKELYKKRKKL
Chain of L-lactate dehydrogenase (Plasmodium falciparum (isolate CDC / Honduras)) (Q27743 whole entry, looked up): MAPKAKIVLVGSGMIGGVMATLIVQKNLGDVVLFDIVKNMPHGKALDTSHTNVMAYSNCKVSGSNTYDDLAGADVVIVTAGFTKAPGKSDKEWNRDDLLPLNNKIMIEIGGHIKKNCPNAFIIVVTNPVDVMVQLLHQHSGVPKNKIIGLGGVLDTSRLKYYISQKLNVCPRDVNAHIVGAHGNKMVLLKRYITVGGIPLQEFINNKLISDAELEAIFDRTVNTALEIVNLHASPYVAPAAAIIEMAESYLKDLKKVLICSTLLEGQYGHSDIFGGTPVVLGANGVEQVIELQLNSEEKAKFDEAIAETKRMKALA

For the compound `Cc1c(C)n(Cc2ccccc2)c2ncnc(OC3CCN(CC(=O)NCC4CC4)CC3)c12`, the growth inhibition is 79% (active) in assay [1] and 92% (active) in assay [4]. Also, the results for the inhibition in assay [2] and in assay [3] were 17% and -3%, respectively. Also, the outcome in assay [5], in assay [6], in assay [7] and in assay [8] was inactive.
Consider `O=C(N[C@@H](Cc1ccccc1)C(=O)NCc1cccc(C(F)(F)F)c1)c1ccc(O)c(-c2ccc(Cl)c(Cl)c2)c1`, for which the growth inhibition was 97% (active) in assay [1] and 96% (active) in assay [4]. The inhibition in assay [2] was -13%; in assay [3], -1%. The outcome in assay [5], in assay [6], in assay [7] and in assay [8] was inactive.
In the case of `CCc1ccc(NC(=O)c2ccc(CN3CCCN(Cc4cccc(Cl)c4)CC3)cc2)cc1`, the growth inhibition is 2% in assay [1] and 84% (active) in assay [4]. The results for the inhibition in assay [2] and in assay [3] were 50% (active) and 5%, respectively. For the same compound, the outcome in assay [5], in assay [6], in assay [7] and in assay [8] was inactive.
For `CCC[C@@H]([C@@H](CC1CCC(C)CC1)C(=O)N[C@@H](CO)C(=O)Nc1nccs1)N(O)C=O` (stereo not given in full), the growth inhibition in assay [1] is 84% (active); in assay [4] it was 100% (active). Also, the results for the inhibition in assay [2] and in assay [3] were 0% and -2%, respectively. Further, the outcome in assay [5], in assay [6], in assay [7] and in assay [8] was inactive.
On to `CCC(C)(C)C1CCc2nc(N)nc(N)c2C1` (stereo not given), for which the growth inhibition in assay [1] is 97% (active); in assay [4] it was 95% (active). Moreover, the inhibition in assay [2] was 71% (active); in assay [3], 4%. For the same compound, the result in assay [5], in assay [6], in assay [7] and in assay [8] was inactive.
`CC(=O)Nc1cccc(-c2cnc(N)c3cc(-c4ccc5c(c4)OCO5)ccc23)c1`: the growth inhibition in assay [1] was 93% (active); in assay [4], 99% (active). Besides, the inhibition was 100% (active) in assay [2] and -4% in assay [3]. The outcome in assay [5], in assay [6], in assay [7] and in assay [8] was inactive.
On to `CC(O)C1CCCCN1C(=O)c1cccc(-c2ccc(-c3nc4ccc(F)cc4[nH]3)cc2)c1` (stereo not given), for which the growth inhibition is 99% (active) in assay [1] and 101% (active) in assay [4]. The inhibition in assay [2] is 46%; in assay [3], -6%. Moreover, the result in assay [5], in assay [6], in assay [7] and in assay [8] was inactive.
Regarding `Cc1[nH]c(C)c(-c2ccc(Oc3cccc(Cl)c3)cc2)c(=O)c1Cl`, the growth inhibition in assay [1] was 97% (active); in assay [4], 99% (active). The inhibition is 40% in assay [2] and -3% in assay [3]. The outcome in assay [5], in assay [6], in assay [7] and in assay [8] was inactive.
`Cc1ccc2ncc(Cl)c(CCN3CCC(NCc4ccc5c(n4)NC(=O)CS5)CC3)c2n1`: the growth inhibition in assay [1] is 12%; in assay [4] it was 90% (active). The inhibition was 13% in assay [2] and -3% in assay [3]. Moreover, the result in assay [5], in assay [6], in assay [7] and in assay [8] was inactive.
Turning to `CN1CCN(c2ccnc3ccc(NC(=O)Cc4ccc(Br)c5ccccc45)cc23)CC1`, the growth inhibition in assay [1] was 99% (active); in assay [4], 96% (active). Also, the inhibition in assay [2] was 8%; in assay [3], -3%. Moreover, the outcome in assay [5], in assay [6], in assay [7] and in assay [8] was inactive.
As to `Cn1c(NCc2cc(F)cc3c2OCOC3)nc2cc(Nc3ccnc(Nc4cccc(CS(C)(=O)=O)c4)n3)ccc21`, the growth inhibition was 100% (active) in assay [1] and 102% (active) in assay [4]. Also, the results for the inhibition in assay [2] and in assay [3] were -14% and -1%, respectively. Further, the outcome in assay [5], in assay [6], in assay [7] and in assay [8] was inactive.
With `Cc1ccc(-c2cc(C(=O)Nc3ccc(S(=O)(=O)N4CCCC(C)C4)cc3)[nH]n2)c(O)c1` (stereo not given), the results for the growth inhibition in assay [1] and in assay [4] were 99% (active) and 102% (active), respectively. In addition, the inhibition in assay [2] is 32%; in assay [3] it was -4%. Further, the result in assay [5], in assay [6], in assay [7] and in assay [8] was inactive.
Turning to `CN=C(NC)c1cccc(NC(=O)C=Cc2ccc(C=CC(=O)Nc3cccc(C(=NC)NC)c3)cc2)c1`, the figures for the growth inhibition in assay [1] and in assay [4] were 99% (active) and 98% (active), respectively. In addition, the values for the inhibition in assay [2] and in assay [3] were 21% and 2%, respectively. Further, the result in assay [5], in assay [6], in assay [7] and in assay [8] was inactive.
For `COc1cc(Cc2cnc(N)nc2N)cc(OCc2cccc(C(=O)O)c2)c1OC`, the figures for the growth inhibition in assay [1] and in assay [4] were -3% and 92% (active), respectively. In addition, the inhibition in assay [2] was 8%; in assay [3] it was 4%. Further, the result in assay [5], in assay [6], in assay [7] and in assay [8] was inactive.
Turning to `Cc1cc(N[C@@H](Cc2ccccc2)C(=O)NCCc2ccccc2)nc(NCCc2ccccc2)n1`, the growth inhibition in assay [1] was 57% (active); in assay [4], 100% (active). Moreover, the figures for the inhibition in assay [2] and in assay [3] were -4% and -2%, respectively. For the same compound, the outcome in assay [5], in assay [6], in assay [7] and in assay [8] was inactive.
For `CN1CC[C@@H](Oc2cc(C(=O)NCc3ccc(Cl)c(Cl)c3)ccc2C(F)(F)F)C1`, the results for the growth inhibition in assay [1] and in assay [4] were 4% and 88% (active), respectively. Also, the inhibition in assay [2] is 8%; in assay [3], 2%. Besides, the outcome in assay [5], in assay [6], in assay [7] and in assay [8] was inactive.
With `Cn1nc(-c2cccc(CNCc3ccccc3)c2)c2cnc(NC3CCCC3)nc21`, the growth inhibition in assay [1] is 11%; in assay [4], 85% (active). The results for the inhibition in assay [2] and in assay [3] were 5% and 1%, respectively. The outcome in assay [5], in assay [6], in assay [7] and in assay [8] was inactive.
For the compound `O=C(Nc1ccccc1)N(Cc1ccc(-c2ccc(CNCc3ccc4c(c3)OCO4)cc2)cc1)C1CCN(Cc2ccccc2)CC1`, the values for the growth inhibition in assay [1] and in assay [4] were 41% and 98% (active), respectively. The inhibition was 21% in assay [2] and -1% in assay [3]. For the same compound, the result in assay [5], in assay [6], in assay [7] and in assay [8] was inactive.
For the compound `CC(C)(C)COC(=O)c1ccc(NC(=O)N[C@@H](Cc2ccc(O)cc2)C(=O)NC2CCN(Cc3ccc(O)cc3)C2)cc1` (stereo not given in full), the values for the growth inhibition in assay [1] and in assay [4] were 21% and 94% (active), respectively. In addition, the results for the inhibition in assay [2] and in assay [3] were 3% and -1%, respectively. The result in assay [5], in assay [6], in assay [7] and in assay [8] was inactive.
As to `OC1CCCN(Cc2ccc(-c3ccc(-c4nc5ccc(F)cc5[nH]4)s3)cc2)C1` (stereo not given), the growth inhibition in assay [1] was 99% (active); in assay [4], 100% (active). Further, the inhibition in assay [2] was 40%; in assay [3] it was -5%. Moreover, the result in assay [5], in assay [6], in assay [7] and in assay [8] was inactive.
